This is a sample that favours compounds with a hit; in the whole collection about 12% have one here.
JMJD2A Tudor inh: qHTS Assay for Inhibitors of JMJD2A-Tudor Domain | Lysine-specific demethylase 4A (Homo sapiens), O75164 | AlphaScreen JMJD2A-Tudor / H3K4me3 peptide binding | Potency, µM (doses to about 114 µM), for the others: top-dose activity change, negative = inhibition, most hits filed as inhibitors | actives 4.4% (n = 390,000) | AID 504339, 2011; also: % is scaled to controls: 0 for no effect and ±100 for the full control effect; nearly all actives have a fitted effect of over 50% in size
Sfp PPTase inh: qHTS Assay for Inhibitors of Bacillus subtilis Sfp phosphopantetheinyl transferase (PPTase) | Biochemical Sfp PPTase activity, qHTS | Potency, µM, without a hit: largest response in the series, negative = inhibition, hits mostly inhibitors | actives 3.5% (n = 310,000) | AID 1490, 2009;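 also: the enzyme is Sfp with the accession as filed and its product quenches rhodamine fluorescence; 0% = enzyme reaction without inhibitor and -100% = no enzyme wells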
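After 15 min at room temperature with compound, 15 nM Sfp received 5 uM rhodamine-CoA plus 12.5 uM BHQ-2-ybbR (50 mM Hepes pH 7.6, 10 mM MgCl2). Rate came from the fluorescence difference over 30 min, ex 525/em 598 nm.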
BAZ2B inh: qHTS Assay for Inhibitors of BAZ2B. Bromodomain adjacent to zinc finger domain protein 2B (Homo sapiens), Q9UIF8. AlphaScreen BAZ2B-H3K14Ac peptide displacement. Potency, µM (doses to about 114 µM), for inactives: at the highest dose activity change, negative = inhibition, actives largely listed as inhibitors. actives 4.4% (n = 360,000); also: % is scaled to controls: 0 for no effect and ±100 for the full control effect; nearly all actives have a fitted effect of over 60% in size
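BAZ2B (50 nM) with biotin-H3(5-23)K14Ac peptide (50 nM) in PBS pH 7.4, 0.01% Tween-20, preformed 30 min, then compound 30 min at room temperature; top concentration 110uM. AlphaScreen streptavidin donor/nickel chelate acceptor beads (10 ug/mL final), 20 min dark, signal read.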
HP1b chromo inh: HTS for Inhibitors of HP1-beta Chromodomain Interactions with Methylated Histone Tails. AlphaScreen HP1-beta / biotin-H3K9me3 peptide binding. Chromobox protein homolog 1 (Homo sapiens), P83916. Potency, µM (doses to about 114 µM), for the others: top-dose activity change, negative = inhibition, most hits filed as inhibitors. actives 0.56% (n = 390,000); also: nearly all actives have a fitted effect of over 70% in size
Target sequence (P83916 whole entry, looked up): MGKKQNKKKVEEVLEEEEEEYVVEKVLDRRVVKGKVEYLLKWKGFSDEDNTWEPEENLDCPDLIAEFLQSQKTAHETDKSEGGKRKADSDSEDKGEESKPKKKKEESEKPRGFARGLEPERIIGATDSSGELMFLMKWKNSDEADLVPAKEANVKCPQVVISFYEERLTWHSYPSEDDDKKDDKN
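AlphaScreen: HP1-beta (50 nM) preformed 30 min with biotin-H3(1-18)K9me3 peptide (50 nM) in PBS pH 7.4, 0.01% Tween-20. Compound added for 30 min at RT, then streptavidin donor/nickel chelate acceptor beads (10 ug/mL) for 30 min.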
G9a block: qHTS Assay for Inhibitors of Histone Lysine Methyltransferase G9a; Histone-lysine N-methyltransferase EHMT2 (Homo sapiens), Q96KQ7; G9a H3K9 monomethylation, AlphaScreen, 2 h; Potency, µM (doses to about 102 µM), inactives show top-dose activity, negative = inhibition, actives largely listed as inhibitors; actives 8.8% (n = 350,000); AID 504332, 2011; also: % is scaled to controls: 0 for no effect and ±100 for the full control effect; nearly all actives have a fitted effect of over 75% in size
Target sequence (Q96KQ7 913-1193 limits assumed): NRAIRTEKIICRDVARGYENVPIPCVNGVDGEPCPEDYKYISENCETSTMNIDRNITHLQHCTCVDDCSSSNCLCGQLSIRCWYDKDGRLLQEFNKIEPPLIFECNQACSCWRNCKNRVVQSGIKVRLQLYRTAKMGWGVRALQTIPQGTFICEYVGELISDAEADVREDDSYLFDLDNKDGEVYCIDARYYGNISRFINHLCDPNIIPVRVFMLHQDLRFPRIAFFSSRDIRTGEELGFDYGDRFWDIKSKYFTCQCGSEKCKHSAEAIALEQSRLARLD
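Chemiluminescent proximity detection of H3K9 monomethylation, read after 10 min bead incubation in the dark. Reaction: 20 nM G9a, 500 nM biotin-H3K9 peptide, 20 uM SAM cofactor, 2 h, room temperature, following 15 min enzyme-compound preincubation.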
Starred values were filed as active, the others as inactive; ? = inconclusive; . = no result given; [ ] = remark or other dose. Calls follow the shape of the dose curve; as a rule, active = well fitted curve in the direction sought with a large enough effect; inconclusive = small, poorly fitted or top-dose-only effect, or another doubt; inactive = no such curve, though single readings can be large; an effect the other way counts as inactive or inconclusive. Potency is read from the fitted curve at half-maximal effect.

SMILES	JMJD2A Tudor inh	Sfp PPTase inh	BAZ2B inh	HP1b chromo inh	G9a block
O=c1cc(O)c2c(=O)n(-c3ccccc3)c3c(c2o1)CCCCCC3	?	5%	50µM*	5%	10%[59 µM]
CCCOC(=O)c1cccc(NC(=O)CSc2nnc3cc(C)c4ccccc4n23)c1	-7%	.	-2%	33%	-20%[59 µM]
COCCN(CCOC)S(=O)(=O)c1ccc(C(=O)Nc2sc3c(c2C(N)=O)CCCCC3)cc1	-15%	50µM*	7%	?	35µM*
CCOc1ccc(CCNC(=O)COC(=O)/C=C/c2ccccc2)cc1OCC	-6%	.	2%	28%	7%[2.33 µM]
O=C(Nc1ccccc1)c1cccnc1N1CCCC1	-12%	9%	5%	8%	-7%
CCSc1nc2sc3c(c2c(=O)n1C1CCCCC1)CCN(C)C3	-27%	-13%	-3%	10%	?
O=C(CCc1ccc(Oc2cc([N+](=O)[O-])cc([N+](=O)[O-])c2)cc1)N1CCCCC1	56µM*	14µM*	25µM*	-58%	?
CC(C)N1C(=O)C2ON(c3ccccc3)C(c3cccs3)C2C1=O (configuration not stated)	8%	17%	1%	50%	-5%[59 µM]
CCCCN(CC)Cc1ccc(CNC(=S)Nc2ccccc2F)o1	-13%	-16%	4%	13%	0%
CCCNc1c(NS(=O)(=O)c2ccc(NC(=O)CC)cc2)c(=O)oc2ccccc12	-4%	11%	-16%	37%	70%
C=C(C)C(=O)Nc1cccc(C2=NOC3(C2)C[C@H](C(N)=O)N(C(=O)CC)C3)c1 (some centres not stated)	7.9µM*	2%	3.5µM*	10µM*	?
Cc1ccc(NC(=O)CN2C(=O)c3ccccc3C2=O)c(C)c1	-7%	14%	-4%	23%	?
CCc1ccc2oc(=O)cc(CN3CCN(Cc4ccccc4)CC3)c2c1	-22%	3%	-5%	51%	45µM*
CC(=O)N1c2ccc(S(=O)(=O)NCCC(=O)NCc3ccc(F)cc3)cc2CC1C (configuration not stated)	?	15%	-11%	16%	-6%[59 µM]
COC(=O)N1[C@H]2CC[C@@]3(C)CC(=O)C[C@]1(C)C3c1ccccc12	.	-4%	.	.	.
CN(C)S(=O)(=O)c1cccc2c1C(=O)c1ccccc1C2=O	-5%	1%	-37%	30%	?
CCOC(=O)c1c2c([nH]c(=S)c1C#N)CCCC2	8.9µM*	40µM*	?	-15%	.
Cc1ccc(S(=O)(=O)N2CCN(C(=O)CN3CCCCC3)C2C(C)C)cc1 (configuration not stated)	-3%	15%	2%	35%	11%[59 µM]
Cc1ccc(/C=N/NC(=O)CNC(=O)c2ccc(S(=O)(=O)N3CCCC3)cc2)o1	-10%	2%	-14%	37%	45µM*
Cc1cccc(NC(=S)NC2CCCC2)n1	-27%	10µM*	?	29%	-117%
Cc1ccccc1NC(=O)C1c2cccc[n+]2CC(=O)N1Cc1ccc2c(c1)OCO2 (configuration not stated)	?	-12%	-21%	15%	11µM*
N/C(=N\OS(=O)(=O)c1ccc(Cl)cc1)c1cccnc1	-3%	-3%	0%	42%	?
CC(=O)Nc1ccc(S(=O)(=O)N2CCN(Cc3nc4sc(C)c(C)c4c(=O)[nH]3)CC2)cc1	-5%[11.4 µM]	0%	-13%	72%	.
COc1ccc(C(=O)CCN2CCN(c3ccc(OC)cc3)CC2)cc1	-31%	-3%	?	9%	40µM*
COc1ccc(CNCc2ccc3c(c2)OCO3)c(OC)c1OC	0.79µM*	-15%	-31%	?	45µM*
SMILES	JMJD2A Tudor inh	Sfp PPTase inh	BAZ2B inh	HP1b chromo inh	G9a block
O=c1cc(-c2ccccc2)[nH]n1-c1ccccc1	?	.	.	-6%	.
Cc1nc(SC2CC(=O)N(c3ccc([N+](=O)[O-])cc3)C2=O)nc2c1CCCC2 (configuration not stated)	-17%	-19%	?	34%	7%[0.501 µM]
O=C1CCCC(=O)N1c1ccc(N2CCN(c3ccccc3)CC2)c([N+](=O)[O-])c1	-10%[57.1 µM]	-12%	-38%	-14%	-10%
CC(=O)Nc1ccc(C2C(C)CCC3C(=O)N4C(CCC(C)[C@@H]4c4ccc(NC(C)=O)cc4)C(=O)N32)cc1 (some centres not stated)	.	6%	.	.	.
CC(C)(C)C1CCc2onc(C(=O)Nc3sc4c(c3C#N)CCCC4)c2C1 (configuration not stated)	-26%	.	-18%	-18%	2.8µM*
Cc1sccc1C1C(C#N)=C(N)SC(N)=C1C#N	.	18µM*	-35%	.	1.1µM*
COC(=O)C1=NOC2(C=C(Br)C(OC)=C(Br)C2=O)C1 (configuration not stated)	.	0.79µM*	.	.	.
Fc1cccc(CN2CCCCCCC2)c1	2µM*	-17%	?	?	13µM*
O=C(Nc1nnc(S(=O)(=O)N2CCCCC2)s1)c1ccccc1Br	-13%	22%	-7%	50%	-8%
Cc1ccc(C(NC(=O)/C=C\c2ccc3c(c2)OCO3)C(=O)Nc2ccc3c(c2)OCO3)cc1 (configuration not stated)	-16%	7%	-15%	0%	-17%[59 µM]
O=C(NCCCl)Nc1ccc(Cl)c([N+](=O)[O-])c1	-9%[11.4 µM]	18%	-19%	22%	-5%
O=C(c1ccc(Br)o1)N1CCN(c2ccccn2)CC1	-7%	25µM*	3%	10%	-50%[12.7 µM]
CCN(CC)CCOC(=O)c1ccc(NC(=O)c2nn(-c3ccc(C)cc3)c(=O)c3c2c2ccccc2n3C)cc1	?	.	.	?	3.2µM*
CC12CCC(O)CC1=CCC1C2CCC2(C)C1CCC21CCC(=O)O1 (configuration not stated)	-13%	0%	10%	1%	15%[59 µM]
CCOC(=O)c1c(CS(=O)(=O)c2ccccc2)n(C)c2cc(Br)c(O)c(CN(C)C)c12	-18%	5%	19%	6%	-6%
C#CCSc1nnc(-c2ccc(OC)cc2)o1	3%	-3%	0%	-6%	45µM*
NC(=O)Nn1c(CCC(=O)O)ccc1-c1ccc(Br)cc1	?	-28%	-31%	5%	?
CCn1c(SCC(=O)NCCc2ccccc2)nnc1C(C)C	-9%	-8%	-9%	2%	30%[59 µM]
CC(=O)Nc1ccc(S(=O)(=O)N(C)CC(=O)Nc2ccc(F)c(F)c2F)cc1	-8%	.	4%	39%	-1%[2.33 µM]
NS(=O)(=O)c1ccc(CNc2ncnc3sccc23)cc1	-3%	22%	3%	28%	?
C=C(C)C(=O)Nc1cccc(C2=NOC3(C2)C[C@H](C(N)=O)N(C(=O)c2ccccc2C(=O)c2ccccc2)C3)c1 (some centres not stated)	7.9µM*	-4%	10µM*	?	?
O=C(CSc1nc2ccccc2c(=O)n1-c1ccccc1Cl)Nc1cccc(S(=O)(=O)N2CCOCC2)c1	-12%	8%	1%	18%	-8%[59 µM]

Screens deposited in PubChem BioAssay by National Center for Advancing Translational Sciences (NCATS).
